Data as given in PubChem BioAssay (NCI).
About 83,000 compounds went through this panel and 20% of them were active in at least one assay; those are over-represented in the sample as a whole.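 Activity criterion: percent growth below 10, measured after cells in 96-well plates were exposed to a single compound concentration for 48 hours.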 Unmarked numbers belong to inactive results. The source made the active and inactive calls.

Test system: HL-60(TB) leukemia
Assay: NCI-60 one-dose screen, 48 h (100 = growth as untreated, 0 = no growth, -100 = all killed)
Settings: 10 µM unless noted

| Structure (SMILES) | growth |
| --- | --- |
| OCCn1cc(-c2nc3ccc4[nH]ncc4c3c3c2CCCC3)cn1 | 45.2% |
| Cc1ccc(-c2cc(-c3cc4ccccc4nc3Cl)[nH]c(=S)n2)cc1 | 11.6% |
| COc1cc(C2CC(c3ccc(F)cc3)=Nc3c(N)nc(N)nc3N2)ccc1Oc1nc(Nc2ccc(F)cc2)nc(N(C)C)n1 (stereo not drawn) | 14.4% |
| O=C(Nc1nc2ccc([N+](=O)[O-])cc2s1)Nc1ccccc1I | -1.54% (active) |
| COc1ccc2oc3c4[nH]c5ccccc5c4c4c(c3c2c1)C(=O)N(C(=O)OC(C)(C)C)C4=O | -7.65% (active) |
| O=C1NC(=NC23CC4CC(CC(C4)C2)C3)N/C1=C\c1ccc2ncoc2c1 | -8.15% (active) |
| Cc1cc(C)cc(Oc2cccc(-c3c(C)nnn3C3CCN(CCN(C)C)CC3)n2)c1 | -37% (active) |
| CCCCSc1nc(Nc2ccc(S(N)(=O)=O)cc2)c(C#N)c(-c2cc(OC)c(OC)c(OC)c2)n1 | -28% (active) |
| O=c1ccc(Cn2c(C(F)(F)F)cc3c(Cl)ncnc32)c[nH]1 | -20.6% (active) |
| O=C(NNC(=S)NC(=O)c1ccccc1)c1ccc(OCc2nc3ccc(Cl)cc3[nH]2)cc1 | 1.3% (active) |
| C=C1CCC2C3(C)COC(c4c(F)cccc4F)OC3CCC2(C)C1C/C=C1/C(=O)OCC1O (stereo not drawn) | 6.75% (active) |
| OCCNc1oc(-c2ccccc2)nc1[P+](c1ccccc1)(c1ccccc1)c1ccccc1 | -29.6% (active) |
| C#C[C@]1(O)CC[C@H]2[C@@H]3CC=C4c5sc(Nc6cc(C)cc(C)n6)nc5CC[C@]4(C)[C@H]3CC[C@@]21C | -16.4% (active) |
